Screens (PubChem BioAssay)
TDP1 block – qHTS Assay for Inhibitors of Tyrosyl-DNA Phosphodiesterase (TDP1); Tyrosyl-DNA phosphodiesterase 1 (Homo sapiens), Q9NUW8; recombinant TDP1, AlphaScreen DNA substrate cleavage; Potency, µM (top dose mostly 130 µM), hits mostly inhibitors; 350,000 compounds, 0.28% hits; AID 485290, 2010; also: nearly all actives have a fitted effect of over 40% in size
Target sequence (Q9NUW8 whole entry, looked up): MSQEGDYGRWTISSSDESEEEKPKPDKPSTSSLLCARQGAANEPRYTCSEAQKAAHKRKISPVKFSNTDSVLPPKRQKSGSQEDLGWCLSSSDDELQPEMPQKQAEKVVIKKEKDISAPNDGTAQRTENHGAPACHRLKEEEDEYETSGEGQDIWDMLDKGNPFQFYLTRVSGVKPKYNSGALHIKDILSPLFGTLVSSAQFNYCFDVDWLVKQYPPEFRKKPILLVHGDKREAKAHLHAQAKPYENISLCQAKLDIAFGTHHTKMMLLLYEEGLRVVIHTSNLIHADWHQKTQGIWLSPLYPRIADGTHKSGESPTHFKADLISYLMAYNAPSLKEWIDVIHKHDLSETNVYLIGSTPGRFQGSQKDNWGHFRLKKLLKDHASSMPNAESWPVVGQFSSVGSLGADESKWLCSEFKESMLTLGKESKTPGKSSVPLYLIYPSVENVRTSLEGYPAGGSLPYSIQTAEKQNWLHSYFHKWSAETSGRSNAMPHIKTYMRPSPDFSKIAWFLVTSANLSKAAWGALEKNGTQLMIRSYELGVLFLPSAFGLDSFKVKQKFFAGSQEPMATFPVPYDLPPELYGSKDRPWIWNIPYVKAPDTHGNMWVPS
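Signal: AlphaScreen proximity between streptavidin donor and anti-FITC acceptor beads on intact substrate. Reaction: Tdp1 1 nM, substrate 15 nM final, 5 min RT after 15 min compound preincubation.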
TDP1 cell noCPT – qHTS for Inhibitors of human tyrosyl-DNA phosphodiesterase 1 (TDP1): qHTS in cells in absence of CPT; Potency, µM (titrated, usually from 46.2 µM), actives largely listed as inhibitors; 420,000 compounds, 15% hits; DT40 Tdp1-/- hTDP1 cells, no CPT, ATP luminescence, 48 h; also: nearly all actives have a fitted effect of over 55% in size
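A cellular qHTS used chicken DT40 cells lacking endogenous Tdp1 but carrying stably transfected human TDP1. Compounds were applied without camptothecin, and cell growth kinetics were judged by ATP-dependent luminescence after ≥48 hr.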
TDP1 cell CPT – qHTS for Inhibitors of human tyrosyl-DNA phosphodiesterase 1 (TDP1): qHTS in cells in presence of CPT; 420,000 compounds, 12% hits; Potency, µM (top dose mostly 46.2 µM), hits mostly inhibitors; chicken DT40 Tdp1-/-;hTDP1 cells + 20 nM CPT, ATP luminescence, 48 h; also: nearly all actives have a fitted effect of over 55% in size
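Chicken DT40 Tdp1-/- cells stably complemented with human TDP1 were seeded at 400 cells/well in medium containing 20 nM camptothecin, exposed to pin-transferred compounds, and grown at 37 °C for at least 48 hr. Viability was read as ATP luminescence.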
ClpP mod – qHTS Assay for Activators of ClpP; ATP-dependent Clp protease proteolytic subunit (Bacillus subtilis (strain 168)), P80244; purified B. subtilis ClpP, FRET peptide cleavage, 20 min; Potency, µM (highest dose often 57.5 µM); 340,000 compounds, 1.9% hits; AID 651965, 2013; active = well fitted falling curve with a large enough effect; inconclusive = small, poorly fitted or top-dose-only effect; inactive = no such curve, though single readings can be large or run the other way; also: the source files actives as falling curves though it sought activators and does not explain the sign; nearly all actives have a fitted effect of over 65% in size
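ClpP 10 microg/mL final, pH 8 Tris/KCl buffer with BSA, glycerol, Tween-20; compound pinned in; FRET-FV substrate; RT 20 min; Ex320/Em430; ΔFRET vs ADEP 5.8 microM, DMSO, no enzyme.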
Hits are given with their value; [ ] = dose if it differs, or a comment. Hits are enriched below; roughly 17% of the tested compounds scored in any of these assays. Unless noted, calls follow the shape of the dose curve; as a rule, active = well fitted curve in the direction sought with a large enough effect; inconclusive = small, poorly fitted or top-dose-only effect, or another doubt; inactive = no such curve, though single readings can be large; an effect the other way counts as inactive or inconclusive.

For CC1(C(=O)Nc2ccc(F)cc2F)CCN1C(=O)Cc1ccccc1Cl (configuration not stated) the results were TDP1 cell noCPT inactive, TDP1 cell CPT inactive and ClpP mod inactive.
For OC1CCN(Cc2cccc(Oc3ccccc3)c2)CC1 the results were TDP1 block inactive, TDP1 cell noCPT inconclusive, TDP1 cell CPT 23µM and ClpP mod inactive.
COc1ccccc1NC(=S)N=Nc1c(O)[nH]c2ccc(Br)cc12 was read as TDP1 block inactive, TDP1 cell noCPT 1.5µM, TDP1 cell CPT 2.6µM and ClpP mod inactive.
For CN(C)S(=O)(=O)c1cccc(NC(=O)COc2ccc(C(=O)c3ccccc3)cc2)c1 the results were TDP1 cell noCPT 16µM and TDP1 cell CPT 18µM.
`Cc1ccc(C)c(CN2C(=O)c3ccccc3S(=O)(=O)c3ccc(C(=O)N4CCN(c5ccccn5)CC4)cc32)c1` gave TDP1 block inactive, TDP1 cell noCPT inconclusive, TDP1 cell CPT inconclusive and ClpP mod inactive.
Oc1ccc(CCc2ccccc2F)c2cccnc12 was read as TDP1 block inactive.
For O=C1NC2=C(C(=O)CCC2)C(c2ccccc2)N1 (configuration not stated) the results were TDP1 block inactive, TDP1 cell noCPT inactive and TDP1 cell CPT inactive.
Cc1cc2nc(/N=C(\N)NC(=O)C(C)C)nc(C)c2cc1C was read as TDP1 block inactive, TDP1 cell noCPT inconclusive, TDP1 cell CPT inconclusive and ClpP mod inactive.
Screening O=C1CCC([N+](=O)[O-])C(c2ccc(C(F)(F)F)cc2)N1 (configuration not stated) returned TDP1 cell noCPT inactive, TDP1 cell CPT inactive and ClpP mod inactive.
`Cc1onc(-c2ccccc2Cl)c1C(=O)OCC(=O)N1CCN(c2ccccc2)CC1` gave TDP1 block inactive, TDP1 cell noCPT 16µM, TDP1 cell CPT inconclusive and ClpP mod inactive.
`Cc1cccc2c(N=O)c(O)n(CCc3ccccc3)c12` gave TDP1 block inactive, TDP1 cell noCPT inconclusive, TDP1 cell CPT inactive and ClpP mod inactive.
Cc1noc(C)c1S(=O)(=O)N1CCN(C(c2ccccc2)c2ccc(Cl)cc2)CC1 (configuration not stated) was read as TDP1 block inactive, TDP1 cell noCPT 13µM, TDP1 cell CPT inconclusive and ClpP mod inactive.
CCN(CC)c1ccc(-c2nnc(SCC(=O)N(CCOC)c3c(N)n(CC(C)C)c(=O)[nH]c3=O)o2)cc1 was read as TDP1 block inactive, TDP1 cell noCPT inconclusive, TDP1 cell CPT inconclusive and ClpP mod inactive.
`CCOc1ccc(C2C(=O)N(C3CCCCCC3)CC(=O)N2CCC2=CCCCC2)cc1OC` (configuration not stated) gave TDP1 block inactive, TDP1 cell noCPT 16µM, TDP1 cell CPT 23µM and ClpP mod inactive.
COc1cc(OC)c(C2SCCN2S(=O)(=O)c2ccc(F)cc2)cc1OC (configuration not stated) was read as TDP1 block inactive, TDP1 cell noCPT 15µM, TDP1 cell CPT 13µM and ClpP mod inactive.
Screening Oc1ccc(-c2nc(-c3ccc(F)cc3)c(-c3ccncc3)[nH]2)cc1 returned TDP1 block inactive, TDP1 cell noCPT 6.5µM, TDP1 cell CPT inconclusive and ClpP mod inactive.
For CC1CCc2sc3ncnc(N4CCN(CCO)CC4)c3c2C1 (configuration not stated) the results were TDP1 cell noCPT inconclusive and TDP1 cell CPT inactive.
For Clc1ccc(OCCOCCNCc2ccccc2)cc1Cl the results were TDP1 cell noCPT 18µM, TDP1 cell CPT 16µM and ClpP mod inactive.
For Cc1ccc(S(=O)(=O)N2C[C@H]3n4c(=O)ccc(=O)n4C[C@H](OC(=O)NCc4ccccc4)[C@@]3(O)C2)cc1 the results were TDP1 cell noCPT 25.9µM, TDP1 cell CPT inconclusive and ClpP mod inactive.
`Cc1cccc(S(=O)(=O)NC(=O)C2(C)CCN2C(=O)Cc2ccc(-c3ccccc3)cc2)c1` (configuration not stated) gave TDP1 cell noCPT inconclusive, TDP1 cell CPT inactive and ClpP mod inactive.
`CCOC(=O)C1(Cc2cccc(OC)c2)CCN(C/C=C/c2ccc(OC)cc2)CC1` gave TDP1 cell noCPT 5.2µM and TDP1 cell CPT 5.8µM.
For O=C(C[C@@H]1C/C=C\CC[C@H](Cc2ccc(F)cc2)C(=O)OC[C@@H]2CCCN2C1=O)N[C@H](CO)Cc1ccccc1 the results were TDP1 block inactive, TDP1 cell noCPT 5.17µM, TDP1 cell CPT 6.51µM and ClpP mod inactive.
For COc1ccc(-c2noc(CNC(=O)COc3cccc(C)c3C)n2)cc1 the results were TDP1 block inactive, TDP1 cell noCPT 20.6µM, TDP1 cell CPT inconclusive and ClpP mod inactive.
For CC(Oc1ccc(Br)cc1Br)C(=O)Nc1cccnc1Cl (configuration not stated) the results were TDP1 block inactive, TDP1 cell noCPT inactive, TDP1 cell CPT inactive and ClpP mod inactive.
